Test results reported in PubChem BioAssay (Tox21).
Several values for one entry are separate records, joined by “and”; a condition that tells them apart may be missing. Identical values can stand only once. Records with an inconclusive call do not appear. Activity calls are given as the source filed them. The call rests on the fitted dose curve; in most records, active means well fitted curve in the direction sought with a large enough effect in the repeat runs; inconclusive means weak or mixed curves; inactive means no such curve, though single readings can be large; an effect the other way counts as inactive or inconclusive.

What was measured:
[1] = A CellTox Green Cytotoxicity Assay to monitor cytotoxicity in HEK293 cells - 32 hour (AID 1224881); further: nearly all actives have a fitted effect of over 40% in size
How it was run: (§1)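 Tox21 screen in HEK293: membrane-impermeant cyanine dye fluoresces on binding dead-cell DNA; compound pinned 5 h post-seeding, plates held at 37 C, signal read repeatedly through 40 h.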

[2] = A CellTox Green Cytotoxicity Assay to monitor cytotoxicity in HepG2 cells - 0 hour (AID 1224882); further: nearly all actives have a fitted effect of over 35% in size
How it was run: (§2)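 Measurements at 0, 8, 16, 24, 32 and 40 h of treatment captured CellTox Green fluorescence in HepG2 cells that had been co-plated with reagent and preincubated 5 h at 37 C/5% CO2.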

[3] = A CellTox Green Cytotoxicity Assay to monitor cytotoxicity in HepG2 cells - 32 hour (AID 1224883); further: nearly all actives have a fitted effect of over 50% in size
How it was run: as §2

[4] = A CellTox Green Cytotoxicity Assay to monitor cytotoxicity in HEK293 cells - 8 hour (AID 1224884); further: nearly all actives have a fitted effect of over 35% in size
How it was run: as §1

[5] = qHTS RealTime-Glo MT Cell Viability Assay in HepG2 cells - 16 hour (AID 1224885); further: nearly all actives have a fitted effect of over 50% in size
How it was run: (§3)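 Cell number in HepG2 cultures estimated from NanoLuc luminescence generated by metabolic reduction of a prosubstrate by living cells. The homogeneous, nonlytic format allowed repeated reads at 0, 8, 16, 24, 32 and 40 h of compound exposure.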

[6] = A CellTox Green Cytotoxicity Assay to monitor cytotoxicity in HEK293 cells - 16 hour (AID 1224888); further: nearly all actives have a fitted effect of over 35% in size
How it was run: as §1

[7] = qHTS RealTime-Glo MT Cell Viability Assay in HepG2 cells - 0 hour (AID 1224889); further: nearly all actives have a fitted effect of over 50% in size
How it was run: as §3

[8] = A CellTox Green Cytotoxicity Assay to monitor cytotoxicity in HepG2 cells - 8 hour (AID 1224890); further: nearly all actives have a fitted effect of over 45% in size
How it was run: as §2

[9] = qHTS RealTime-Glo MT Cell Viability Assay in HEK293 cells - 8 hour (AID 1224887); further: nearly all actives have a fitted effect of over 50% in size; on activity change, negative = cytotoxicity: top concentration of the series differs between compounds
How it was run: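 HEK293 + NanoLuc + prosubstrate, 600 cells/well; 5 h, 37 C/5% CO2; compound 23 nL in DMSO by pintool; 37 C; luminescence read at 0, 8, 16, 24, 32 and 40 h time points.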

[10] = qHTS RealTime-Glo MT Cell Viability Assay in HEK293 cells - 24 hour (AID 1224886); further: nearly all actives have a fitted effect of over 50% in size; on activity change, negative = cytotoxicity: top concentration of the series differs between compounds
How it was run: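 Homogeneous bioluminescent viability format in HEK293 cells (600 cells/well). Following 5 h at 37 C/5% CO2, 23 nL compound was pintooled; the signal was measured repeatedly during 40 h incubation.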
On the % scale 0 is the no-effect control and ±100 the full control effect; potency means the concentration at half of the fitted maximal effect.

Cc1cc(C2CCCCC2)n(O)c(=O)c1
inactive: Potency [1] | Potency [2] | Potency [3] | Potency [4] | Potency [5] | Potency [6] | Potency [7] | Potency [8]

NNc1nc(-c2ccc(N)cc2)cs1
inactive: Potency [1] | Potency [2] | Potency [3] | Potency [4] | Potency [5] | Potency [9] | Potency [6] | Potency [8]

O=C(NOCC1CC1)c1ccc(F)c(F)c1Nc1ccc(I)cc1Cl
active: Potency [3] 0.0849 µM
inactive: Potency [1] | Potency [2] | Potency [4] | Potency [5] | Potency [6] | Potency [7] | Potency [8]

CCCCCCCCS(=O)C(C)Cc1ccc2c(c1)OCO2 (centres undefined)
inactive: Potency [1] | Potency [2] | Potency [3] | Potency [4] | Potency [5] | Potency [6] | Potency [7] | Potency [8]

CCN(CCC#N)c1ccc(N=Nc2c(Cl)cc([N+](=O)[O-])cc2Cl)cc1
inactive: Potency [1] | Potency [2] | Potency [3] | Potency [4] | Potency [10] | Potency [9] | Potency [6] | Potency [7] | Potency [8]

C/C(=C(/OCCOc1ccc(Cl)cc1)c1ccc(Cl)cc1Cl)n1ccnc1
inactive: Potency [1] | Potency [2] | Potency [3] | Potency [4] | Potency [5] | Potency [6] | Potency [7] | Potency [8]

CC/C(=C(\c1ccc(O)cc1)c1ccc(OCCN(C)C)cc1)c1ccccc1
active: Potency [1] 43.8 µM | Potency [3] 49.1 µM | Potency [5] 61.8 µM | Potency [10] 21.9 µM | Potency [9] 27.6 µM | Potency [6] 55.1 µM
inactive: Potency [2]

CCCC(=O)OC[C@@H](OC(=O)CCC)[C@@H](OC(=O)CCC)[C@H](Cn1c2nc(=O)[nH]c(=O)c-2nc2cc(C)c(C)cc21)OC(=O)CCC
active: Potency [1] 21.3 µM | Potency [2] 16.9 µM | Potency [3] 19 µM | Potency [4] 21.3 µM | Potency [6] 21.3 µM | Potency [8] 19 µM
inactive: Potency [7]

CCOC(=O)c1nc(C(Cl)(Cl)Cl)n(-c2ccc(Cl)cc2Cl)n1
inactive: Potency [1] | Potency [2] | Potency [3] | Potency [4] | Potency [10] | Potency [6] | Potency [7] | Potency [8]

CCN1/C(=C/C=C/c2sc3ccccc3[n+]2CC)Sc2ccccc21
inactive: cytotoxicity [2] -4.71% [at 15.8 µM] | cytotoxicity increase [4] -9.76% [at 15.8 µM] | activity change, negative = cytotoxicity [9] -21.6% [at 15.8 µM] | activity change [6] -3.87% [at 15.8 µM, hits give high values] | activity change, negative = cytotoxicity [7] -13.2% [at 15.8 µM] | cytotoxicity increase [8] -7.07% [at 15.8 µM]
active: Potency [1] 10.4 µM | Potency [3] 1.17 µM | Potency [10] 1.17 µM

C[C@@H]1C[C@H]2[C@@H]3CCC4=CC(=O)C=C[C@]4(C)[C@@]3(Cl)[C@@H](O)C[C@]2(C)[C@@]1(OC(=O)c1ccco1)C(=O)CCl
inactive: Potency [1] | Potency [2] | Potency [3] | Potency [4] | Potency [10] | Potency [6] | Potency [7] | Potency [8]

CN(C)c1ccc(C2(c3ccc(N(C)C)cc3)OC(=O)c3cc(N(C)C)ccc32)cc1
inactive: Potency [1] | Potency [2] | Potency [3] | Potency [4] | Potency [10] | Potency [9] | Potency [6] | Potency [7]

CCCC1O[C@@H]2C[C@H]3[C@@H]4CCC5=CC(=O)C=C[C@]5(C)[C@H]4[C@@H](O)C[C@]3(C)[C@]2(C(=O)CO)O1 (some centres undefined)
active: Potency [7] 7.77 µM and 7.76 µM
inactive: Potency [1] | Potency [2] | Potency [3] | Potency [4] | Potency [5] | Potency [6] | Potency [8]

CCC1OCC(COc2ccc(Oc3ccccc3)cc2)O1 (centres undefined)
inactive: Potency [1] | Potency [2] | Potency [3] | Potency [4] | Potency [5] | Potency [6] | Potency [8]

CC1=C(C(=O)OC(C)C)C(c2cccc([N+](=O)[O-])c2)C(C(=O)OC2CN(C(c3ccccc3)c3ccccc3)C2)=C(N)N1 (centres undefined)
inactive: Potency [1] | Potency [2] | Potency [4] | Potency [6] | Potency [7]
active: Potency [3] 23.9 µM | Potency [5] 21.3 µM

CC1=NC(C)OC1C (centres undefined)
inactive: Potency [1] | Potency [2] | Potency [3] | Potency [4] | Potency [5] | Potency [9] | Potency [6] | Potency [7] | Potency [8]

CCC(C)Nc1ccc(NC(C)CC)cc1 (centres undefined)
active: Potency [1] 12.5 µM | Potency [3] 19.9 µM | Potency [5] 17.7 µM | Potency [10] 4.45 µM | Potency [9] 4.99 µM | Potency [6] 39.7 µM
inactive: Potency [2]

O=C1c2c(O)ccc(Nc3ccc(CCO)cc3)c2C(=O)c2c([N+](=O)[O-])ccc(O)c21
active: Potency [9] 43.6 µM
inactive: Potency [1] | Potency [2] | Potency [3] | Potency [4] | Potency [6] | Potency [8]

O=C(N/N=C/c1ccccc1O)c1ccncc1
inactive: Potency [1] | Potency [2] | Potency [3] | Potency [4] | Potency [5] | Potency [6] | Potency [7] | Potency [8]
